An excerpt weighted towards active compounds, which were near 19% of everything screened.
Pf growth 96h: inhibits malaria parasite growth, 96 h; P. falciparum luciferase reporter growth, 96 h; Potency, µM (top dose mostly 28.7 µM), for the others: at the top dose activity change, negative = inhibition, most hits filed as inhibitors; 320,000 compounds, 6.9% hits; AID 504834; further: potency means the concentration at half of the fitted maximal effect; on the % scale 0 is the no-effect control and ±100 the full control effect
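Readout is luminescence from an integrated firefly luciferase in P. falciparum. Red cells, 2% hematocrit and 0.05% parasitemia final, were cultured with compound through two parasite generations (96 hours) at 37 C, 5% CO2.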
CHX counter: counter-screen for Shiga toxin inhibitors: cycloheximide protein synthesis inhibition | max response, % | cell reporter, cycloheximide protein synthesis inhibition counterscreen | 300,000 compounds, 12% hits | AID 2314; in the data active means max response mostly above about 13%, no sharp cut-off; inactive means mostly below about 14%; further: read at 38.3 µM for the half of the compounds with a filed dose; 0% is about no effect
SARS PLP yeast: SARS-CoV PLP inhibition in yeast; S. cerevisiae expressing SARS-CoV PLpro, growth rescue; Potency, µM (doses to about 32.9 µM), for inactives: at the top dose activity, positive = growth rescue, usual class: activators; 330,000 compounds, 0.19% hits; AID 485353; calls by dose curve; further: potency means the concentration at half of the fitted maximal effect; 0% is about no effect; nearly all actives have a fitted effect of over 55% in size
Shiga toxin inh: blocks Shiga toxin action in Vero cells | AID 2315 | inhibition, % at 38.7 µM | Vero cells, Shiga toxin protein synthesis inhibition reporter | 290,000 compounds, 9.2% hits; in the data active means inhibition mostly above about 28%, no sharp cut-off; inactive means mostly below about 43%; further: 0% is about no effect
Pf growth 48h: P. falciparum growth inhibition at 48 hours (one generation). P. falciparum luciferase growth in erythrocytes, 48 h. Potency, µM (series often up to 28.7 µM), for the others: at the top dose activity change, negative = inhibition, hits mostly inhibitors. 310,000 compounds, 5.9% hits; further: potency means the concentration at half of the fitted maximal effect; on the % scale 0 is the no-effect control and ±100 the full control effect
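Growth was read as firefly luciferase luminescence after a 48 h, 37 C, 5% CO2 exposure of compounds to reporter-bearing P. falciparum cultures (0.1% parasitemia, 2% hematocrit final) in Albumax-supplemented RPMI 1640.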
AMA1-RON2 inh: AMA1-RON2 (P. falciparum) interaction inhibition. AlphaScreen AMA1-biotinylated RON2 peptide binding. Potency, µM (titrated, usually from 58.2 µM), inactives show at the top dose activity change, negative = inhibition, actives largely listed as inhibitors. 360,000 compounds, 0.2% hits;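 further: potency means the concentration at half of the fitted maximal effect; 0% = vehicle wells and -100% = peptide control; nearly all actives have a fitted effect of over 45% in size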
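AMA1 (3D7) with his tag at 25 nM final met compounds first, then biotinylated RON2 peptide at 25 nM; detection used donor plus acceptor beads, 10 µg/mL apiece, read by AlphaScreen after 30 min at room temperature.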
Numbers without * were called inactive; ? = inconclusive; . = no result given; [ ] = dose if it differs, or a comment. Unless noted, the call rests on the fitted dose curve; in most records, active means well fitted curve in the direction sought with a large enough effect; inconclusive means small, poorly fitted or top-dose-only effect, or another doubt; inactive means no such curve, though single readings can be large; an effect the other way counts as inactive or inconclusive.

SMILES	Pf growth 96h	CHX counter	SARS PLP yeast	Shiga toxin inh	Pf growth 48h	AMA1-RON2 inh
COc1cccc(/C(O)=C2\C(=O)C(=O)N(c3ccccn3)C2c2ccccc2OC)c1 (stereo not drawn)	5.22µM*	-1.2	-7.8%	28.3	8.1%	4.7%
COCCNC(=O)Cn1cc(C(=S)N2CCOCC2)c2ccccc21	4.3%	-2.5	-1.0%	-5.5	-13.9%	2.6%
Cn1c(/C=C/c2ccccc2)nc2ccccc2c1=O	-19.1%	27.9*	1.6%	57.0*	17.5%	-4.2%
Cc1ccc2nc3c(c(N)c2c1)CCN3c1ccccc1	?	12.9	-0.1%	26.6	?	-7.4%
CCOC(=O)c1c(C)[nH]c(C(=O)COC(=O)c2ccccc2NC(=O)c2ccco2)c1C	34.7%	7.8	0.2%	-6.7	-3.6%	-5.1%
O=c1[nH]c(/C=C/c2ccc(OC(F)F)cc2)nc2c1cnn2-c1ccccc1	4.5%	-0.8	-0.4%	19.0	-4.0%	1.8%
CN(C)S(=O)(=O)N1CCC(Oc2ccc(C(=O)NC3CCCCC3)cc2)CC1	13.1µM*	9.5	-1.4%	13.9	?	10.8%
Oc1ccc(C[C@H]2CNC(=S)N2CC2CCCN2C[C@H](Cc2ccc(O)cc2)N2C[C@H](Cc3ccccc3)N(CC3CCCCCC3)C2=S)cc1 (stereo partly drawn)	.	.	.	.	.	22.5%
C/C(Cc1ccccc1)=N\NC(=O)CNC(=O)c1ccccc1Br	-2.7%	-3.1	3.1%	-8.2	-12.3%	8.3%
CSc1ccccc1-c1nc(-c2ccncc2)no1	-26.1%	56.6*	-1.9%	81.9*	.	18.1%
Cc1cccc(C(=O)O/N=C/c2c(N3CCOCC3)n(C)c3ccccc23)c1	1.85µM*	-1.5	-26.8%	-6.5	6.57µM*	.
Fc1ccccc1-c1cc2ccccc2cn1	?	.	5.2%	.	83.9%	1.5%
COc1ccccc1Nc1nn2c(=O)c3ccc(C(=O)N4CCCC(C)C4)cc3nc2s1 (stereo not drawn)	6.4%	-4.7	-1.1%	14.1	8.28µM*	-2.5%
O=S(=O)(Nc1nc2ccccc2nc1-[n+]1cccc(N=C([O-])c2ccc(Cl)cc2)c1)c1ccccc1	8.28µM*	6.9	0.6%	-4.0	?	-9.6%
O=C(Nc1nc2ccccc2s1)C1CCCN1S(=O)(=O)c1ccc(Cl)cc1 (stereo not drawn)	26.3%	1.3	-21.9%	-5.5	?	-7.3%
CCN=C1SC(CC(=O)NCc2ccccc2)C(=O)N1CC (stereo not drawn)	68.1%	1.6	-6.3%	-6.9	11.9%	-8.8%
CC(C)c1ccc2nc3sc(C(=O)N4CCc5ccccc5C4)c(N)c3cc2c1	68.4%	24.1*	-2.9%	118.4	5.9%	25.9%
COc1ccc2oc(=O)c(C(=O)N3CCN(C(=O)c4ccccc4)CC3)cc2c1	?	-2.6	-0.2%	-10.4	3.3%	0.2%
O=C(CSc1nnc(-c2cccnc2)n1Cc1ccccc1)NCc1ccco1	87.3%	-9.8	-0.9%	-18.3	-9.9%	-1.7%
O=c1[nH]c2ccccc2nc1-c1c[nH]c2ccccc12	?	25.6*	-1.4%	34.4	.	34.3%
COC(=O)c1ccc(NC(=O)Cn2nnc3ccccc32)cc1	5.22µM*	37.7*	?	66.8*	95.7%	-0.1%
O=C(NC1CCCCC1)C(c1ccc2ncccc2c1)N(Cc1ccccc1)C(=O)c1cccs1 (stereo not drawn)	?	-1.6	-6.8%	1.3	10.4µM*	-0.9%
N#Cc1nc(-c2cccs2)oc1N1CCN(Cc2ccccc2)CC1	28.4%	16.1*	-1.9%	22.3	-18.0%	?
CCN1CCN(C(=O)c2cc(COc3ccc(F)c(F)c3)on2)[C@@H](C)C1=O	.	.	.	.	.	5.9%
COc1ccc(CN(C(=O)c2cccs2)C(C(=O)NC2CCCCC2)c2ccc3ncccc3c2)cc1 (stereo not drawn)	10.4µM*	-1.6	-22.9%	-2.9	?	-4.9%
SMILES	Pf growth 96h	CHX counter	SARS PLP yeast	Shiga toxin inh	Pf growth 48h	AMA1-RON2 inh
CCCS(=O)(=O)NC(=O)C1(C)CCN(C(=O)COc2ccccc2)C1 (stereo not drawn)	.	.	.	.	.	7.1%
COCCNC(=S)N1CCc2cc(OC)c(OC)cc2C1COc1ccc(C(C)C)cc1 (stereo not drawn)	8.28µM*	-2.5	-2.3%	-18.9	11.7µM*	?
Cc1cc(C)n(CCc2nc(-c3ccc(F)cc3)cs2)n1	?	36.4*	27.7%	78.4*	?	20.5%
COc1cccc(-n2c(SCC(=O)Nc3cc(C)on3)nc3c([nH]c4ccccc43)c2=O)c1	?	5.2	-6.0%	-4.9	?	-5.9%
O=C(CN1CCC(C(=O)c2ccc(Cl)cc2)CC1)NC1CCCC1	39.0%	3.1	3.6%	-11.5	-38.8%	0.9%
CCN(C(=O)COC(=O)CCCOc1ccc(Cl)cc1C)c1c(N)n(Cc2ccccc2)c(=O)[nH]c1=O	.	.	.	.	.	1.8%
COc1c(C)oc2cc(O)ccc2c1=O	-14.2%	-7.0	-6.6%	-7.8	9.1%	0.6%
O=C(NN=Cc1ccccc1O)C(O)(c1ccccc1)c1ccccc1	.	.	.	.	.	61.2%
COc1ccc(OC)c(NC(=O)NNS(=O)(=O)c2ccc(C)cc2C)c1	-13.4%	-3.7	2.2%	-6.8	9.0%	-5.1%
C=CCn1cccc(C(=O)Nc2ccc(OC)cc2)c1=O	?	48.0*	-7.5%	62.1*	173.2%	0.6%
CCOC(=O)c1c(C)[nH]c(N=Nc2cc(C(=O)O)cc(C(=O)O)c2)c1C	?	-2.7	0.3%	-4.6	-8.1%	26.9%
O=C1CSc2ccc(C(=O)NCC(c3ccco3)N3CCCCC3)cc2N1 (stereo not drawn)	?	10.0	-2.8%	-11.7	?	5.4%
O=c1c2ccccc2c(C=NC2CCN(Cc3ccccc3)CC2)c(O)n1Cc1ccc2c(c1)OCO2	?	2.5	0.5%	-9.7	4.65µM*	.
CC(=O)c1ccc(OCc2nnn(CC(=O)O)c2-c2ccccc2)cc1	.	.	.	.	.	0.1%
CCCCC(=O)NCc1ccccc1Cl	51.2%	23.2*	0.2%	52.4	42.8%	14.3%
COc1ccccc1-c1noc(-c2ccccc2C(=O)Nc2ccccc2)n1	-17.0%	-5.0	-5.8%	-6.8	1.6%	-0.2%
O=c1c2cc(N3CCOCC3)ccc2[nH]c(=S)n1Cc1ccco1	.	10.8*	-3.9%	6.9	8.6%	?
Cc1ccccc1C(=O)N1CCC2CC1c1cc(-c3ccc(F)cc3)ccc12 (stereo not drawn)	.	.	.	.	.	-13.6%
COCCCNC(=O)CC1C[C@H](C(=O)N(C(C)C)C(C)C)[C@@]2(C)c3[nH]c4ccccc4c3CCN2C1=O (stereo partly drawn)	.	.	-1.8%	.	.	-4.1%
COc1ccc(CCC(=O)Nc2ncc(C)s2)cc1	12.6%	16.9*	-2.1%	35.3*	15.1%	7.2%
COc1ccc(CCNC(=O)c2cccnc2)cc1	.	0.5	-9.5%	-4.5	5.9%	1.6%
COc1ccc(NC(=O)c2ccc(CNc3c(NC4CCCCC4)c(=O)c3=O)cc2)cc1OC	14.7µM*	4.0	2.1%	19.7	.	0.0%
CC(C)[n+]1ccn(C2=C([O-])c3ccccc3C(=O)/C2=N\S(=O)(=O)c2ccccc2)c1	?	-1.1	-0.1%	-9.1	6.57µM*	-13.0%
COc1ccc(Cc2nnc(N/N=C/c3ccc(O)cc3)[nH]c2=O)cc1OC	13.1µM*	-6.8	?	-10.0	9.28µM*	?
O=C(Cn1nnc2ccccc21)Nc1ccc([N+](=O)[O-])cc1	27.3%	-2.9	0.7%	-12.0	14.5%	0.1%

High-throughput results deposited in PubChem by National Center for Advancing Translational Sciences (NCATS).
